These results are taken from PubChem BioAssay (NCI).

Each structure is given as a SMILES string. About 83,000 compounds went through this panel and 20% of them were active in at least one assay; those are over-represented in the sample as a whole.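 The test compound was applied at a single concentration to cells in 96-well plates for 48 hours, and percent growth was recorded.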 Unmarked numbers belong to inactive results. The source made the active and inactive calls. The calls were made as follows: active = growth percent below 10; inactive = the rest.

The first experiment has as its system NCI-H322M lung. The experiment can be described thus: NCI-60 one-dose screen, 48 h (100 = growth as untreated, 0 = no growth, -100 = all killed). To be noted: 10 µM unless noted.
Turning to `COc1ccc(NC(=O)CSc2nnc(-c3cc(-c4ccccc4)nc4ccccc34)n2-c2ccccc2)cc1`, the growth is 94.6%.
Still for that read-out and setting: the result for `COc1cc(C2CC(=O)Nc3c2c(C)nn3-c2nc3ccccc3[nH]2)cc2c1OCC(=O)N2` (stereo not drawn) reads 94%.
Regarding `Cc1cc(Cl)nc(NCc2cc(Nc3ccnc4cc(Cl)ccc34)ccc2F)n1`, the growth was 79.6%.
In the case of `COc1ccc2c(c1)[nH]c(=O)c1c3cccnc3cn21`, the growth was 85.8%.
With `Cc1ccc(Cc2cnc(NC(=O)c3ccc4noc(-c5ccccc5)c4c3)s2)cc1`, the growth is 88.5%.
For `CC1=CN2C(=O)C3C4=C(CCCC4)SC3N=C2CN1c1c(C)cccc1C` (stereo not drawn), the growth was 109%.
The same measure, in the same setting: as for `Cc1ccc2[nH]c(=O)c3c(c2c1)OC(N)=C(C#N)C31c2cc(Br)ccc2-c2ccc(Br)cc21`, the figure is 75.3%; as for `CS(=O)(=O)c1ccc(Nc2nc(N[C@H]3CCCC[C@H]3N)nc3cc[nH]c(=O)c23)cc1`, 24.1%; as for `O=C(NCCCNc1cc(-c2cn(-c3ccccc3)nc2-c2cccc(O)c2)ccn1)c1cccc(O)c1`, 111%.
In the case of `COc1ccc(C(=O)COc2ccc(/C=C3\Oc4ccccc4C3=O)cc2)cc1`, the growth was 108%.
On to `Cc1ccc(C2SCC(=O)N2Cc2ccccc2)cc1` (stereo not drawn), for which the growth was 95.6%.
Consider `Cc1cccc(Cc2cnc(NC(=O)/C=C/c3ccco3)s2)c1`, for which the growth is 37.8%.
On the same count and under the same terms, the result for `CN(C)CCNc1nc2ccccc2c2c1c1c(n2Cc2ccccc2)-c2ccccc2C1=O` reads -79.5% (active); that for `Cc1occc1-c1n[nH]c(=S)n1N1C(=O)CSC1=S`, 99.4%; that for `Cc1cccc(NC(=O)CSc2nc3ccccc3[nH]2)c1`, 97%.
In the case of `Cc1ccccc1NC(=O)N/C(N)=N/c1nc(C)c(C)s1`, the growth is 46.2%.
Still for that read-out and setting: the result for `NNC(=O)c1nc(N)n(-c2ccc(S(N)(=O)=O)cc2)n1` reads 97.3%.
On the same count and under the same terms, as for `COc1cc(CCC[P+](c2ccccc2)(c2ccccc2)c2ccccc2)cc2c1OCO2`, the figure is 79.4%; as for `O=C1/C(=C2/C=Nc3ccccc32)N(O)c2ccccc21`, 108%.
The same measure, in the same setting: the result for `COc1ccccc1N1C(=O)/C(=C/C2=Cc3ccccc3OC2)SC1=S` reads 92.6%; that for `C=CCn1c(C)nc2cc(Nc3nc(Cl)nc4ccccc34)ccc21`, 109%; that for `COc1cc(/C=C/C(=O)c2c(C)nc3ccccc3c2C)ccc1OCCCN1CCN(C(=O)c2ccco2)CC1`, 91.8%.
Take `Cn1cc(-c2csc(-c3ccccc3)n2)c2cccnc21`: the growth is -23.6% [100 µM] (active).
As for `N=C(N)c1ccc(-c2ccc(-c3cncc4ccccc34)s2)s1`, the growth was -90.9% (active).
For `CC(C)CC(NC(=O)CN(Cc1ccccc1)S(C)(=O)=O)C(=O)O` (stereo not drawn), the growth was 93.8%.

The next experiment has as its system HOP-62 NSCLC. The description is as above. The conditions noted are these: 10 µM unless noted.
With `Cc1ccc(Cl)cc1NC(=O)c1cc2ccccc2cc1O`, the growth was -23.8% (active).
`COc1ccc(NC(=O)CSc2nc(C)c(C(C)=O)n2-c2ccc([N+](=O)[O-])cc2)cc1`: the growth is 95.7%.
With `O=C(NC(Cc1nnc2n(Cc3ccccc3)c(=O)c3c4c(sc3n12)CCCC4)c1ccc(Cl)cc1)c1ccccc1` (stereo not drawn), the growth is 77.2%.
`COc1cc(C2CC(=O)Nc3c2c(C)nn3-c2nc3ccccc3[nH]2)c(OC)c(OC)c1OC` (stereo not drawn): the growth was 44.3%.
In the case of `Cn1c(-c2c(N)n(Cc3ccc(C(F)(F)F)cc3)c3nc(C#N)c(C#N)nc23)nc2ccccc21`, the growth was 21.3%.
Consider `N#Cc1c(-c2ccccc2)cc(-c2ccc(Nc3nc(Nc4ccc(F)cc4)nc(Nc4ccc(F)cc4)n3)cc2)nc1N`, for which the growth is 80.5%.
For the compound `Cc1c(O)cc(-c2cnc(N/N=C\c3ccc(Cl)cc3)s2)c(O)c1C`, the growth is 98.6%.
Consider `COc1ccc2c(c1)O/C(=C\c1cccc(OCC(=O)Nc3nc4ccccc4s3)c1)C2=O`, for which the growth is 115%.
For the compound `Cn1c2c(c3ccc(Cl)c(Cl)c31)C(C#N)C1(CCNCC1)NC2=O` (stereo not drawn), the growth was 23.8%.
In the case of `COc1ccc(C2=NN(C(=O)c3cc(OC)c(OC)c(OC)c3)C(c3ccc(Cl)cc3)C2)cc1OC` (stereo not drawn), the growth is 44.1%.
Consider `CCN(CC)CCN1CC(O)=C(c2nc(-c3ccc(Cl)cc3)cs2)C1=N`, for which the growth is -53.3% (active).
Regarding `C=C(C)[C@@H]1CC=C2c3sc(-c4ccc(C)cc4)nc3C[C@@H](C)[C@]2(C)C1`, the growth was 102%.
Same read-out and setting: the result for `COC(=O)c1c2c(c[n+]([O-])c1C)C(=O)C=CC2=O` reads 104%; that for `COc1ccc(NC(=O)CSc2nnc(-c3cc(-c4ccccc4)nc4ccccc34)n2-c2ccccc2)cc1`, 101%.
For the compound `COc1cc(C2CC(=O)Nc3c2c(C)nn3-c2nc3ccccc3[nH]2)cc2c1OCC(=O)N2` (stereo not drawn), the growth is 80.8%.
For the compound `Cc1cc(Cl)nc(NCc2cc(Nc3ccnc4cc(Cl)ccc34)ccc2F)n1`, the growth was 76.7%.
On to `COc1ccc2c(c1)[nH]c(=O)c1c3cccnc3cn21`, for which the growth was 38.4%.
As for `Cc1ccc(Cc2cnc(NC(=O)c3ccc4noc(-c5ccccc5)c4c3)s2)cc1`, the growth is 64.8%.
Still for that read-out and setting: the result for `CC1=CN2C(=O)C3C4=C(CCCC4)SC3N=C2CN1c1c(C)cccc1C` (stereo not drawn) reads 82.5%.
Regarding `Cc1ccc2[nH]c(=O)c3c(c2c1)OC(N)=C(C#N)C31c2cc(Br)ccc2-c2ccc(Br)cc21`, the growth was 69%.
For the compound `CS(=O)(=O)c1ccc(Nc2nc(N[C@H]3CCCC[C@H]3N)nc3cc[nH]c(=O)c23)cc1`, the growth is 21.1%.
Take `O=C(NCCCNc1cc(-c2cn(-c3ccccc3)nc2-c2cccc(O)c2)ccn1)c1cccc(O)c1`: the growth is 85.3%.
Consider `COc1ccc(C(=O)COc2ccc(/C=C3\Oc4ccccc4C3=O)cc2)cc1`, for which the growth was 90.8%.
Regarding `Cc1ccc(C2SCC(=O)N2Cc2ccccc2)cc1` (stereo not drawn), the growth was 104%.
The same measure, in the same setting: as for `Cc1cccc(Cc2cnc(NC(=O)/C=C/c3ccco3)s2)c1`, the figure is 23.7%.
For the compound `CN(C)CCNc1nc2ccccc2c2c1c1c(n2Cc2ccccc2)-c2ccccc2C1=O`, the growth was -90.4% (active).
Regarding `Cc1occc1-c1n[nH]c(=S)n1N1C(=O)CSC1=S`, the growth is 104%.
`Cc1cccc(NC(=O)CSc2nc3ccccc3[nH]2)c1`: the growth is 88.7%.
As to `Cc1ccccc1NC(=O)N/C(N)=N/c1nc(C)c(C)s1`, the growth is 43.9%.
`NNC(=O)c1nc(N)n(-c2ccc(S(N)(=O)=O)cc2)n1`: the growth is 90.6%.
Take `COc1cc(CCC[P+](c2ccccc2)(c2ccccc2)c2ccccc2)cc2c1OCO2`: the growth was 92.3%.
Take `O=C1/C(=C2/C=Nc3ccccc32)N(O)c2ccccc21`: the growth is 95.6%.
Turning to `COc1ccccc1N1C(=O)/C(=C/C2=Cc3ccccc3OC2)SC1=S`, the growth was 91.7%.
On to `C=CCn1c(C)nc2cc(Nc3nc(Cl)nc4ccccc34)ccc21`, for which the growth was 108%.
The same measure, in the same setting: the result for `COc1cc(/C=C/C(=O)c2c(C)nc3ccccc3c2C)ccc1OCCCN1CCN(C(=O)c2ccco2)CC1` reads 91.5%; that for `Cn1cc(-c2csc(-c3ccccc3)n2)c2cccnc21`, -74.3% [100 µM] (active); that for `N=C(N)c1ccc(-c2ccc(-c3cncc4ccccc34)s2)s1`, -84.8% (active).
For `CC(C)CC(NC(=O)CN(Cc1ccccc1)S(C)(=O)=O)C(=O)O` (stereo not drawn), the growth is 96%.
